Rab9 promoter act: Rab9 promoter activation; 320,000 tested, 2.8% active; Potency, µM (series often up to 9.22 µM), for the others: at the top dose activation, negative = inhibition, most hits filed as activators; AID 485297; Huh7 Rab9 promoter-luciferase reporter, luminescence, 24 h; also: % of control where 0% means no effect; nearly all actives have a fitted effect of over 60% in size
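Using Huh7 cells stably transfected with Rab9 promoter–luciferase, compounds were incubated 24 h at 37 °C, 5% CO2; luciferase luminescence was read 10 min after reagent addition.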
FLuc counter: firefly luciferase modulation, counter-screen for miR-21 project | P08659 | 360,000 tested, 6.9% active | Potency, µM (doses to about 57.5 µM), for inactives: at the highest dose activity change, negative = inhibition, usual class: inhibitors | purified FLuc, Km substrates, luminescence inhibition | AID 588342;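 also: plate controls were vehicle for no effect and reference inhibitor for full effect; nearly all actives have a fitted effect of over 55% in size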
Target sequence (P08659 whole entry, looked up): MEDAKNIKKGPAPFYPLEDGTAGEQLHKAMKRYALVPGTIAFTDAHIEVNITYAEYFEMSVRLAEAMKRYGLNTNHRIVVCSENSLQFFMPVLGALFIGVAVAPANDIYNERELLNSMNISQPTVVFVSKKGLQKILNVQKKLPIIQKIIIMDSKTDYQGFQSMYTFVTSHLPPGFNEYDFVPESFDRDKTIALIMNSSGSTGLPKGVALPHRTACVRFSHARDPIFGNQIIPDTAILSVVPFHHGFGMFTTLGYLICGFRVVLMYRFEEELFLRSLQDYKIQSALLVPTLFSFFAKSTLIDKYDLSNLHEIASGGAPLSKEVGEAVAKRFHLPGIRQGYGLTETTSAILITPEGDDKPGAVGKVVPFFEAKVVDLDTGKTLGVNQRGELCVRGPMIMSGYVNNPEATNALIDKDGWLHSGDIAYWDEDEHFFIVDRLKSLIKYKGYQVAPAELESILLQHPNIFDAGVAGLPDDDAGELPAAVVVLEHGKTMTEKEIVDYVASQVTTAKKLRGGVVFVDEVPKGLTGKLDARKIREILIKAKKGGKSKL
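Purified P. pyralis luciferase, 10 nM final, with Km-level 10 uM D-luciferin and 10 uM ATP in 50 mM Tris acetate pH 7.5, 10 mM Mg acetate, 0.01% Tween-20, 0.05% BSA; 6-point qHTS titration about 60 µM downward; luminescence read.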
NPC1 prom act: NPC1 promoter activation; Huh7 NPC1 promoter luciferase reporter, 24 h; Potency, µM (top dose mostly 9.22 µM), inactives show at the top dose activation, most hits filed as activators; 320,000 tested, 2.4% active; also: % of control where 0% means no effect; nearly all actives have a fitted effect of over 60% in size
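Huh7 cells stably carrying NPC1 promoter–luciferase, plated in Opti-MEM with 10% FBS for 2 h, were exposed to compound in DMSO for 24 h at 37 °C; luciferase reagent was added for 10 min and luminescence read.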
SMN2 splice enh: increases expression of the SMN2 splice variant; 210,000 tested, 2.8% active; HEK293 SMN2-luciferase splicing reporter, luminescence, 30-36 h; Potency, µM (titrated, usually from 46.1 µM), for inactives: top-dose activity change, positive = activation, hits mostly activators; also: % of control where 0% means no effect; nearly all actives have a fitted effect of over 55% in size
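HEK293 cells carry an SMN2 minigene-luciferase reporter in which exon 7 inclusion puts luciferase in frame. Cells were seeded at 2000 cells/well, attached for 10-12 hours, then exposed to compounds for 30-36 hours at 37C before ONE-Glo luminescence.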
ELG1 genotoxic: inducers of genotoxicity in HEK293T ELG1-luciferase cells | HEK293T ELG1-luciferase reporter, luminescence, 16 h | Potency, µM (doses to about 46 µM), inactives show at the top dose activity change, positive = activation, actives largely listed as activators | 330,000 tested, 1.3% active; also: % of control where 0% means no effect; nearly all actives have a fitted effect of over 60% in size
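HEK293T cells expressing luciferase-tagged ELG1 were treated with compound or DMSO for 16 hr at 37°C. Luciferase activity was then read after 30 min with ONE-Glo at room temperature; rising signal flags genetic stress.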
Starred values were filed as active, the others as inactive; ? = inconclusive; · = no result shown; [ ] = dose if it differs, or a comment. A selection: hits, their analogues and other compounds. The true share with any hit is near 7.5%. Calls follow the shape of the dose curve; as a rule, active = well fitted curve in the direction sought with a large enough effect; inconclusive = small, poorly fitted or top-dose-only effect, or another doubt; inactive = no such curve, though single readings can be large; an effect the other way counts as inactive or inconclusive. Potency is read from the fitted curve at half-maximal effect.

SMILES	Rab9 promoter act	FLuc counter	NPC1 prom act	SMN2 splice enh	ELG1 genotoxic
CC(C)Cc1nc2ccc(N)cc2[nH]1	-6.7%	5.6%	-4.0%	·	3.3%
CCN=C1S/C(=C\c2cn(CC)c3ccccc23)C(=O)N1CC	2.2%	-10.7%	0.7%	-12.1%	-2.9%
COC(=O)N/N=C/c1ccc(-c2cccc(Cl)c2)o1	12.6%	?	6.8%	7.3%	-0.9%
C=CCNC(=S)NNC(=O)c1cc(-c2cccnc2)nc2ccccc12	5.9%	9.53µM*	-0.2%	·	3.1%
Cc1nn(C)cc1S(=O)(=O)N1CCCC(C(=O)O)C1 (configuration not stated)	0.5%	-2.0%	2.2%	-5.7%	2.9%
Cc1ccc2c(c1)C(=O)C(=O)N2CCOc1ccccc1	-3.1%	13.5µM*	-5.6%	-19.0%	?
CC1(C)CC(=O)C(C=NCC(O)c2ccccc2)=C(O)C1 (configuration not stated)	3.7%	-0.1%	1.4%	22.3%	0.0%
COc1ccc(C(=O)N(C)C2CCCN(Cc3ccccc3F)C2)cc1C (configuration not stated)	4.1%	-6.9%	-0.9%	·	10.3%
Cc1ccnc(NC(=O)CC(NC(=O)c2ccccc2Cl)c2ccccc2)c1 (configuration not stated)	-2.1%	10.7µM*	-0.4%	·	20.6µM*
OCCNCc1ccc(OCc2ccc(Cl)cc2Cl)cc1	18.4%	15.1µM*	11.8%	-8.5%	?
COc1ccc2cc3cc(C(=O)NCc4ccc(C)cc4)oc3nc2c1	·	-3.0%	·	-17.8%	·
Cc1c([N+](=O)[O-])c(C(=O)Nc2ccc3c(c2)OCCO3)nn1C	?	?	?	12.6µM*	11.6µM*
O=C(Nc1ccc(Cl)c(Cl)c1)Nc1nccs1	14.3%	13.5µM*	-18.0%	·	-1.4%
Cc1ccc(O)c(N/C=C/C(=O)c2ccc(F)cc2)c1	-3.5%	2.39µM*	0.6%	·	20.6µM*
N/C(=N\OC(=O)CCC1CCCC1)c1ccccn1	23.5%	0.477µM*	25.2%	?	?
Cc1cccc(OCC(=O)Nc2nonc2-c2ccc(Br)cc2)c1C	·	-4.8%	·	·	·
C/C(=N\Nc1ccc([N+](=O)[O-])cc1)c1ccc(N2CCOCC2)cc1	1.2%	8.49µM*	17.3%	·	6.4%
COc1ccc(NC(=O)/C(C#N)=C/c2ccc(-c3ccc(Cl)c(C(=O)O)c3)o2)cc1	3.55µM*	0.477µM*	?	·	?
c1ccc(-n2ncc3c2ncn2nc(-c4ccco4)nc32)cc1	1.12µM*	0.849µM*	3.16µM*	11.2µM*	1.64µM*
Cc1cc(C(=O)Nc2c(F)c(F)c(F)c(F)c2F)n(-c2ccccc2)n1	-3.7%	-4.9%	-5.4%	-5.9%	-3.6%
COc1ccc(/C=N/Nc2ccc(C(=O)O)cc2)cc1Br	?	0.675µM*	?	-79.7%	?
Cc1cc(C)c(NC(=O)c2sc3nc(C)cc(C)c3c2N)c(C)c1	·	-3.5%	·	-2.0%	·
COc1cc(/C=N/n2c(COc3ccccc3)n[nH]c2=S)cc(OC)c1OC(C)=O	0.9%	7.6%	-4.5%	·	2.1%
Clc1ccc(OCc2noc(-c3ccsc3)n2)c(Cl)c1	3.98µM*	4.26µM*	2µM*	·	?
Cn1c(SCC(=O)c2ccc(O)c(O)c2)nnc1-c1cccs1	14.4%	-20.4%	0.3%	·	-5.1%
SMILES	Rab9 promoter act	FLuc counter	NPC1 prom act	SMN2 splice enh	ELG1 genotoxic
CCCCOC(=O)c1ccc(NC(=O)c2ccccc2OC)cc1	0.8%	?	-3.5%	-44.2%	-0.4%
Cn1ncc(Cl)c1C(=O)NCc1ccco1	3.4%	-0.9%	-1.4%	·	-0.1%
C(=N\Nc1nc2ccccc2s1)/c1ccc2c(c1)OCO2	1.26µM*	0.757µM*	3.98µM*	1µM*	?
CCCn1nnc(NC(=O)c2ccc3c(c2)OCO3)n1	1.58µM*	19µM*	2.82µM*	·	?
Cc1ccc(/C=N/Nc2ncc(Cl)cc2Cl)s1	?	6.01µM*	3.55µM*	?	?
COc1ccc(NC(=O)c2cccn(CC=C(C)C)c2=O)cc1	1.58µM*	16.9µM*	?	2.0%	5.8%
CN(C)CCNC(=O)C(=O)C1C(=O)Nc2ccccc21 (configuration not stated)	9.2%	-0.1%	-0.2%	2.8%	-2.2%
CN(C(=O)Cn1c(=O)n(CCCS(=O)(=O)C2CCCCC2)c(=O)c2ccccc21)c1ccccc1	·	-1.4%	·	7.8%	·
O=C(c1cc(-c2ccc3c(c2)OCO3)on1)N1CCN(c2ccccc2)CC1	?	3.79µM*	2.82µM*	-27.2%	?
CCCn1c(N)c(N(CCOC)C(=O)Cc2ccc(S(=O)(=O)N3CCOCC3)s2)c(=O)[nH]c1=O	-1.6%	0.8%	-7.7%	·	0.8%
O=C(Nc1ccccc1)C(=O)c1cn(CC(=O)N2CCCCC2)c2ccccc12	0.4%	13.5µM*	6.4%	8.3%	-1.0%
O=C(Nc1ccccn1)c1ccc2ccccc2n1	4.47µM*	0.953µM*	?	11.2µM*	?
COc1cnc(-c2ccccn2)nc1Oc1c(C)cccc1C	-6.9%	-2.3%	-10.2%	·	-6.4%
CCOC(=O)c1sc(NC(=O)C2=COCCO2)c(C#N)c1C	-0.7%	?	-1.5%	·	8.6%
O=[N+]([O-])c1ccc(N2CCN(CCOc3nonc3-c3ccccc3)CC2)c(Cl)c1	-8.9%	5.6%	-2.7%	-47.7%	-1.4%
CC(=O)Nc1ccc(/C=N/Nc2nc3ccccc3[nH]2)cc1	?	12µM*	?	-29.5%	-7.9%
CCC(CC)C(=O)NCCN1CCN(C(=O)C(CC)CC)CC1	3.1%	-1.4%	-3.4%	7.7%	-2.1%
C/C(=N\NC(=O)c1nn(C)cc1Br)c1cccc(NC(=O)c2ccncc2)c1	18.4%	12µM*	8.5%	12.1%	0.6%
O=Nc1c2cc(-c3ccccc3)[nH]nc-2c2ccccc12	?	0.426µM*	3.16µM*	0.501µM*	?
O=C(N/N=C/c1cccnc1)c1cccs1	18.0%	?	3.2%	·	5.9%
CCOc1ccccc1N(CC(=O)N1CCCCCC1)S(=O)(=O)c1ccc(C)cc1	-1.5%	1.1%	-1.3%	·	-2.5%
CC(C)SCCCOc1ccc(C(C)(C)C)cc1	-1.7%	19µM*	0.2%	9.5%	7.9%
O=C(N/N=C/c1cccc(Oc2ccccc2)c1)c1cc[n+]([O-])cc1	-4.2%	?	0.5%	0.9%	2.1%
CCCC(=O)Nc1nc(-c2ccccc2)ns1	?	16.9µM*	?	?	24.5%
CCc1nnc(NS(=O)(=O)c2ccc(NC(=O)c3ccccc3OC)cc2)s1	0.1%	-17.3%	-1.3%	·	0.1%[9.26 µM]
CC(=O)N/N=c1\sc2ccccc2n1C	21.5%	2.4%	-4.0%	2.2%	-7.1%
Cc1cc(N/N=C2/CCCc3ccccc32)nc2ccccc12	?	7.57µM*	29.2%	-4.3%	-5.4%
CCC(Oc1ccccc1)C(=O)Nc1nc2c(s1)C(=O)CC(C)(C)C2 (configuration not stated)	0.3%	3.6%	0.5%	-3.5%	-3.9%
COc1ccc(NC(=O)Nc2cccc(-c3cn4cccnc4n3)c2)cc1	·	1.69µM*	·	5.5%	·
O=C(CSc1nc(-c2cccs2)nc2ccccc12)NC1CCS(=O)(=O)C1 (configuration not stated)	-12.8%	1.4%	-3.1%	·	?
